Assay outcomes (PubChem)
PNC assembly inh: High Content Assay for Compounds that inhibit the Assembly of the Perinucleolar Compartment; PC3M PTB-GFP, PNC prevalence imaging, 16 h; hits give low values; activity change (PNC), negative = inhibition, % at 10 µM; 140,000 compounds, 3.1% hits; AID 2417, 2010;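 active means readout at or below -70, meaning at least 70% loss of cells showing the perinucleolar compartment, a nuclear body marking cancer cells; inconclusive means readout between -30 and a set limit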;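 further: plate controls were DMSO wells for no effect and camptothecin positive control wells for full effect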
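Compounds are pinned in duplicate onto adhered PC3M cells stably expressing GFP-tagged PTB and incubated 16 h at 37 C. Cells are then fixed, nuclei stained with Hoechst, and PNC-positive cells counted.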
JMJD2E inh: qHTS Assay for Inhibitors of Human Jumonji Domain Containing 2E (JMJD2E); Lysine-specific demethylase 4E (Homo sapiens), B2RXH2; JMJD2E catalytic domain, FDH-coupled NADH fluorescence (FDH is formaldehyde dehydrogenase); Potency, µM (titrated, usually from 57.1 µM), without a hit: at the top dose activity change, negative = inhibition, usual class: inhibitors; 230,000 compounds, 1.6% hits; AID 2147, 2009;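 further: potency means the concentration at half of the fitted maximal effect; 0% = wells with enzyme and -100% = buffer wells without enzyme; nearly all actives have a fitted effect of over 50% in size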
ALDH1A1 block: qHTS Assay for Inhibitors of Aldehyde Dehydrogenase 1 (ALDH1A1). Aldehyde dehydrogenase 1A1 (Homo sapiens), P00352. 220,000 compounds, 7.3% hits. Potency, µM (titrated, usually from 75.3 µM), inactives show at the top dose activity, negative = inhibition, hits mostly inhibitors. Purified ALDH1A1, NADH fluorescence, propionaldehyde substrate;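 further: potency means the concentration at half of the fitted maximal effect; plate controls were no enzyme wells and a reference inhibitor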
Target sequence (P00352 whole entry, looked up): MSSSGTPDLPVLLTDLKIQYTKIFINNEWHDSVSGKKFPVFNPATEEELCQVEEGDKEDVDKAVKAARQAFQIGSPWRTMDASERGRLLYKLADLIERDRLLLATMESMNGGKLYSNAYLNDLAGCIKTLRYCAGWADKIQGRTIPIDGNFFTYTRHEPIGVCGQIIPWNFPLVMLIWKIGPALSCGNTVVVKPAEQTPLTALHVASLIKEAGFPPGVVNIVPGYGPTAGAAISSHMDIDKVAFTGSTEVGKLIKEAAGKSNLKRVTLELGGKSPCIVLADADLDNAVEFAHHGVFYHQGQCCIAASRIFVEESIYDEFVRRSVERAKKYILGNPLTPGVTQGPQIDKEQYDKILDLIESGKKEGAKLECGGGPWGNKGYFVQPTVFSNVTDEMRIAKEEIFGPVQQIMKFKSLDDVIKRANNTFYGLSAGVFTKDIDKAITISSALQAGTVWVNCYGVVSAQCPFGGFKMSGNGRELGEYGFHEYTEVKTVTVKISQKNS
HPGD block: qHTS Assay for Inhibitors of HPGD (15-Hydroxyprostaglandin Dehydrogenase); AID 894, 2007; 150,000 compounds, 4.3% hits; purified HPGD, NADH fluorescence kinetic, PGE2 substrate; Potency, µM, for the others: at the top dose activity change, negative = inhibition, most hits filed as inhibitors; 15-hydroxyprostaglandin dehydrogenase [NAD(+)] (Homo sapiens), P15428; further: potency means the concentration at half of the fitted maximal effect
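20 nM HPGD preincubated 15 min at room temperature with compound in 50 mM Tris-HCl pH 8, 0.01% Tween 20. Started with 1 mM NAD+ and 30 uM prostaglandin E2; NADH fluorescence (360/450 nm) read 5 times over 30-s intervals, last minus first.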
* = called active by the depositor; ? = inconclusive; . = no result given; [ ] = remark or other dose. This is a sample that favours compounds with a hit; in the whole collection about 11% have one here. Unless noted, the call rests on the fitted dose curve; in most records, active means well fitted inhibition curve with a large enough effect (not every such curve was filed as active); inconclusive means small, poorly fitted or top-dose-only effect, or another doubt; inactive means no such curve, though single readings can be large or run the other way. Unless noted, on the % scale 0 is the no-effect control and ±100 the full control effect.

SMILES	PNC assembly inh	JMJD2E inh	ALDH1A1 block	HPGD block
N#CC(O)c1ccccc1 (stereo not drawn)	.	.	0.2%	-0.8%
Cc1coc2c1CCC(C)C2 (stereo not drawn)	.	.	?	-5.2%
COc1cc(O)c(C(=O)O)c(-c2cc(O)c(O)cc2C)c1	.	14.1µM*	.	.
COc1ccc(N2C(=O)C(Cl)=C(N3CCN(Cc4ccccc4)CC3)C2=O)cc1	-20.4	1.2%	?	-10.4%
Cc1cc(C)c(C(=O)CN2CCOCC2)c(C)c1	-10.7	3.4%	10µM*	-9.7%
NS(=O)(=O)C[C-]1C=C[CH]([Sb-]([Cl])([Cl])([Cl])([Cl])[Cl])C=C1.c1ccncc1 (stereo not drawn)	.	.	3.55µM*	-9.8%
C[C@H](NC(=O)[C@@H](N)Cc1ccc(O)cc1)C(=O)NCC(=O)N(C)[C@@H](Cc1ccccc1)C(=O)NCCO	.	.	-1.1%	.
O=Nc1ccc(Nc2ccccc2)cc1	.	.	0.0631µM*	-13.9%
Clc1nc(Cl)nc(Cl)n1	.	.	2.24µM*	-6.4%
CC[N+](=O)[O-]	.	.	5.1%	-5.4%
O=C(CCCN1CCC2(CC1)C(=O)N(Cc1cccc(F)c1)CN2c1ccccc1)c1ccc(F)cc1	.	-2.3%	-4.2%	-8.8%
CCCC/C(=N\O)c1c[nH]c2ccccc12	-80.9*	-3.7%	4.4%	-6.2%
Cc1cc(N2CCCC2)ccc1C=C(C#N)C#N	.	-18.1%	6.6%	.
Cc1nn(Cc2ccccc2)c(C)c1C(=O)OCC(=O)Nc1ccccc1SCC#N	18.7	-5.3%	25.1µM*	-5.0%
CCCCCCn1c(O)c(C=NC2CCCCC2N)c(=O)[nH]c1=O (stereo not drawn)	?	-3.4%	-2.7%	-8.9%
C[C@H](N)Cc1c[nH]c2ccc(OCc3cccs3)cc12	.	-1.7%	-5.4%	-12.5%
Fc1ccc2c(c1)nnn2C1CCN(Cc2nnnn2CCc2ccccc2)CC1	-26.8	-20.4%	-6.6%	-3.6%
Cc1cc(/C=C2\C(=O)NC(=O)N(c3ccc(F)cc3)C2=O)c(C)n1-c1ccc(C(=O)O)cc1	.	-5.2%	7.94µM*	.
Cc1ccc(-n2c(C)cc(/C=C3/C(=O)NC(=O)N(Cc4ccco4)C3=O)c2C)cc1	13.1	-9.3%	14.1µM*	?
O=C1/C(=C/c2cc3c(cc2Cl)OCO3)N2CCC1CC2	-3.2	-2.6%	12.6µM*	22.4µM*
Cc1ccc(C(=O)NC(O)C(Cl)(Cl)Cl)cc1 (stereo not drawn)	?	-2.3%	0.4%	14.1µM*
Cc1cc(C=C2C(=O)N(C)C(=S)N(C)C2=O)c(C)n1C1CCCCC1	?	6.5%	?	-9.9%
O=C(O)C(C(=O)O)P(=S)(S)c1ccccc1 (stereo not drawn)	.	.	8.3%[13.5 µM]	-0.8%
O=Cc1ccccc1	.	.	3.16µM*	-8.6%
OC1(c2ccc(F)cc2)CC2CCC(C1)N2Cc1nnnn1C1CCCC1 (stereo not drawn)	-6.6	5.1%	2µM*	-2.1%
SMILES	PNC assembly inh	JMJD2E inh	ALDH1A1 block	HPGD block
CN(C)c1ccc(/C=C2/C(=O)NC(=O)N(CCc3ccc(F)cc3)C2=O)cc1	-20.5	-26.1%	0.631µM*	10µM*
CCCc1[nH]nc2c1C1(C(=O)N(CC(N)=O)c3ccccc31)C(C(=O)OC)=C(N)O2 (stereo not drawn)	-91.1*	8.1%	0.9%	-0.1%
O=C1NC(=O)N(CCc2ccc(F)cc2)C(=O)/C1=C\C=C\c1ccccc1	.	-9.4%	1.58µM*	.
c1ccc(-c2cc3c(nc2-c2ccccc2)CCNC3)cc1	.	.	0.7%[13.5 µM]	.
CCCCCOC(=O)c1ccccc1C(=O)OCCCCC	.	.	-3.7%	-3.5%
COc1ccc2c(c1)c(C(=O)O)c(C)n2CC(C)C	27.9	-13.1%	-3.9%	-3.2%
